Source: PubChem BioAssay
This is a sample that favours compounds with a hit; in the whole collection about 1.1% have one here.
AmpC no deterg: blocks E. coli AmpC beta-lactamase in detergent-free assay | AID 485341 | Potency, µM (doses to about 57.1 µM), without a hit: at the highest dose activity change, negative = inhibition, usual class: inhibitors | P00811 | 0.52% of 330,000 active | AmpC nitrocefin hydrolysis, absorbance 480 nm, 0.0001% Triton;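 also: plate controls were no compound for no effect and no enzyme for full effect; nearly all actives have a fitted effect of over 20% in size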
Target sequence (P00811 whole entry, looked up): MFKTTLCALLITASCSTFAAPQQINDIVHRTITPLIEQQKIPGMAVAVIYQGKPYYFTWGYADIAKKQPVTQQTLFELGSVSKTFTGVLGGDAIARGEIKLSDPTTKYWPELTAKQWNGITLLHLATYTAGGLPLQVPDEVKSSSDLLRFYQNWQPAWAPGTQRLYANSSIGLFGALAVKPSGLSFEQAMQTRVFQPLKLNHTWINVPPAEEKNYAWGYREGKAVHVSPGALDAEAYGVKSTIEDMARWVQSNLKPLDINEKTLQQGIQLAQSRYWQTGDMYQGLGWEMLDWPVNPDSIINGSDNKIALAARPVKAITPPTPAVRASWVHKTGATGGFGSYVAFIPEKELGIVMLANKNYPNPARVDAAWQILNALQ
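AmpC (5.3 nM in the dispensed reagent) in 20 mM phosphate pH 7.0 with 0.01% (detergent screen) or 0.0001% Triton X-100 was preincubated with compounds for 15 min at room temperature. Nitrocefin was then added from an 800 uM solution, and hydrolysis was followed at 480 nm.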
AmpC detergent: inhibitors of E. coli AmpC beta-lactamase with detergent; AmpC hydrolysis of nitrocefin, absorbance 480 nm, 0.01% Triton; Potency, µM (doses to about 114 µM), for inactives: at the highest dose activity change, negative = inhibition, actives largely listed as inhibitors; 0.041% of 370,000 active; AID 485294;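 also: 0% = no-compound wells and -100% = no-enzyme wells; nearly all actives have a fitted effect of over 25% in size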
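AmpC (5.3 nM in the dispensed reagent) in 20 mM phosphate pH 7.0 with 0.01% (detergent screen) or 0.0001% Triton X-100 was preincubated with compounds for 15 min at room temperature. Nitrocefin was then added from an 800 uM solution, and hydrolysis was followed at 480 nm.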
Vaccinia Venus: inhibitors of vaccinia virus (Venus reporter); Vaccinia virus Venus reporter expression, fluorescence; 0.46% of 330,000 active; AID 720580; Potency, µM (highest dose often 36.5 µM), inactives show at the highest dose activity change, negative = inhibition, actives largely listed as inhibitors; calls by dose curve; tested in A549 cells; also: nearly all actives have a fitted effect of over 30% in size
VACV mCherry inh: inhibitors of vaccinia virus infection (mCherry reporter signal); Vaccinia virus mCherry reporter infection, fluorescence; Potency, µM (highest dose often 36.5 µM), for inactives: at the highest dose activity change, negative = inhibition, hits mostly inhibitors; 0.63% of 310,000 active; calls by dose curve; tested in A549 cells; also: nearly all actives have a fitted effect of over 35% in size
* marks the source's active call; other numbers are inactive results; i = inactive; u = inconclusive; x = no result given; ! = a repeat was not active; [ ] = dose if it differs, or a comment. Unless noted, calls follow the shape of the dose curve; as a rule, active = well fitted curve in the direction sought with a large enough effect; inconclusive = small, poorly fitted or top-dose-only effect, or another doubt; inactive = no such curve, though single readings can be large; an effect the other way counts as inactive or inconclusive. Unless noted, % is scaled to controls: 0 for no effect and ±100 for the full control effect; potency is read from the fitted curve at half-maximal effect.

SMILES	AmpC no deterg	AmpC detergent	Vaccinia Venus	VACV mCherry inh
C[C@]12c3[nH]c4ccc(Cl)cc4c3CCN1C(=O)[C@@H](CC(=O)NCC13CC4CC(CC(C4)C1)C3)C[C@@H]2C(=O)N1CCOCC1	192.4%	x	12.6µM*	u
O=C(NN=Cc1cccc(O)c1O)c1ccccc1	x	x	u	10µM*
COC(=O)C1CCN(Cc2ccc3c(c2)CN(C(=O)c2ccc(-n4cnnn4)cc2)CCO3)CC1	x	x	2.2%	5.3%
Cc1ccc2nc(-c3ccccn3)c(NC3CCCC3)n2c1	71.3%	1.8%	-28.2%	12.6µM*
COc1ccc2nc(C)cc(Nc3ccc(N4CCOCC4)cc3)c2c1	-7.4%	u	-25.5%	-2.3%
CCCCN(CC)CCNC(=O)c1cc2c(-c3ccc(Cl)cc3)nn(C)c2s1	4.8%	-4.1%	u	10µM*
Cc1ncc2c(c1CNS(=O)(=O)N(C)C)CCN(C(=O)/C=C/c1ccccc1Cl)C2	x	x	-13.4%	-20.0%
CCN1CCCC1CNC(=O)c1cnn(-c2ncc(C)c(-c3ccc(F)cc3)n2)c1C(C)C (stereo unspecified)	x	x	-2.9%	-10.7%
Cc1cccc(/C=N/NC(=O)c2c(-c3ccccc3)noc2C)c1O	-23.5%	3.1%	-27.7%	0.562µM*
Cc1cccc(C(=O)Oc2ccc(/C=N/NC(=O)c3ccc(O)cc3)cc2)c1	14.1µM*	-2.2%	-7.2%	-12.2%
COC(=O)C12OCC34C(CC5C(C)=C(O)C(=O)CC5(C)C3C(O)C1O)OC(=O)C(OC(=O)/C=C(\C)C(C)C)C24 (stereo unspecified)	x	x	1.26µM*	u
COc1cc(-c2cc(C)c3cccc(OC)c3n2)cc2c1OCCN(C(=O)CC1NC(=O)c3ccccc31)C2 (stereo unspecified)	x	x	-0.4%	i
CCOC(=O)c1ccc(Nc2nc(=O)c3cccnc3s2)cc1	-22.5%	-7.2%	1.5%	10µM*
COc1ccc(O)c(/C=N/NC(=O)CN2CCS(=O)(=O)CC2)c1	-9.1%	6.7%	-1.4%	3.16µM*
Cc1ccc(C(=O)NC2CCCC2)cc1S(=O)(=O)N1CCCCC1	-8.1%	u	-18.7%	i
COc1ccccc1CNc1ncnc2nc[nH]c12	-17.1%	-10.2%	u	3.55µM*!
Cc1ccc(C)c2c1NC(C(=O)O)C1CC=CC21 (stereo unspecified)	x	x	-6.4%	2.9%
COc1ccc(OC)c(C(=O)N(Cc2cc3cccc(C)c3nc2N2CCC(O)CC2)C2CC2)c1	x	x	-11.9%	-13.2%
CNC[C@H](Cc1ccccc1)NC[C@@H](Cc1cccc2ccccc12)NCCc1ccc(C)cc1	134.2%	-10.5%	14.1µM*	u
CCN(CC)c1ccccc1	-4.2%	-3.9%	-1.1%	i
Brc1ccc2c(c1)OCCOCCOc1cc(Br)ccc1OCCOCCOCCO2	88.2%	0.7%	10µM*	u
O=C(NCc1nnc2n1CCN(Cc1cc(F)cc(F)c1)CC2)c1cccc(F)c1	x	x	-26.4%	u
CC[N+]1(CC(=O)c2ccc(Cl)cc2)CCCCC1	x	x	-17.6%	i
COc1ccc(C(=O)N2CCOc3ccc(CN4CCN(c5ccccn5)CC4)cc3C2)o1	x	x	-2.8%	-6.7%
CC/C=C1/N=C2C(=O)N(C)C(=O)N=C2N(C)N1	x	x	2.24µM*	1.78µM*
SMILES	AmpC no deterg	AmpC detergent	Vaccinia Venus	VACV mCherry inh
COc1ccc2nc(C)cc(Nc3ccc(N4CCN(C)CC4)cc3)c2c1	1.2%	-5.9%	10µM*	u
O=C(CNC(=O)c1cccc(F)c1)N/N=C/c1cc(Br)ccc1OC(=O)/C=C/c1ccco1	15.8µM*	-6.0%	x	x
CS(=O)(=O)Nc1cccc(-c2nc(Nc3ccccc3)c3ccccc3n2)c1	x	x	0.0%	i
COc1cccc(CNC(=O)Cn2ncc3c4ccccc4n(C)c3c2=O)c1	x	0.5%	4.3%	-7.2%
COc1cc(OC)c2nc(-c3cc4c(c(OC)c3)OCCN(C(=O)C(C)c3n[nH]c(=O)c5ccccc35)C4)cc(C)c2c1 (stereo unspecified)	x	x	-12.3%	i
CN1CCc2c(n(CC(O)CNCc3ccccc3)c3ccccc23)C1=O (stereo unspecified)	-3.2%	4.7%	-11.1%	i
COc1cccc(Cn2ncc3c4sc(B(O)O)cc4n(C)c3c2=O)c1	2.24µM*	1.12µM*	x	x
CCOc1cc(OCC)cc(C(=O)Nc2cccc(-c3nc4ccccc4[nH]3)c2)c1	x	-5.5%	11.2µM*	11.2µM*
